Bioassay records deposited in PubChem BioAssay by Johns Hopkins Ion Channel Center.
KCNQ2 enhance: enhances the rat KCNQ2 potassium channel. O88943. CHO-K1 KCNQ2, FluxOR thallium flux fluorescence; stronger effect = higher value. B-score at 10 µM. actives 0.54% (n = 310,000). AID 2239;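 active means fluorescence ratio B-score at least 3 SD of library B-scores, with initial fluorescence B-score within 3 of them, cut at about 5.3 in these data; same plate scores as AID 2156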;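 further: B-score of peak minus minimum over baseline fluorescence ratio after K+ and Tl+ stimulus; positive B-score means potentiation of KCNQ2 with more thallium influx and brighter signal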
Target sequence (O88943 whole entry, looked up): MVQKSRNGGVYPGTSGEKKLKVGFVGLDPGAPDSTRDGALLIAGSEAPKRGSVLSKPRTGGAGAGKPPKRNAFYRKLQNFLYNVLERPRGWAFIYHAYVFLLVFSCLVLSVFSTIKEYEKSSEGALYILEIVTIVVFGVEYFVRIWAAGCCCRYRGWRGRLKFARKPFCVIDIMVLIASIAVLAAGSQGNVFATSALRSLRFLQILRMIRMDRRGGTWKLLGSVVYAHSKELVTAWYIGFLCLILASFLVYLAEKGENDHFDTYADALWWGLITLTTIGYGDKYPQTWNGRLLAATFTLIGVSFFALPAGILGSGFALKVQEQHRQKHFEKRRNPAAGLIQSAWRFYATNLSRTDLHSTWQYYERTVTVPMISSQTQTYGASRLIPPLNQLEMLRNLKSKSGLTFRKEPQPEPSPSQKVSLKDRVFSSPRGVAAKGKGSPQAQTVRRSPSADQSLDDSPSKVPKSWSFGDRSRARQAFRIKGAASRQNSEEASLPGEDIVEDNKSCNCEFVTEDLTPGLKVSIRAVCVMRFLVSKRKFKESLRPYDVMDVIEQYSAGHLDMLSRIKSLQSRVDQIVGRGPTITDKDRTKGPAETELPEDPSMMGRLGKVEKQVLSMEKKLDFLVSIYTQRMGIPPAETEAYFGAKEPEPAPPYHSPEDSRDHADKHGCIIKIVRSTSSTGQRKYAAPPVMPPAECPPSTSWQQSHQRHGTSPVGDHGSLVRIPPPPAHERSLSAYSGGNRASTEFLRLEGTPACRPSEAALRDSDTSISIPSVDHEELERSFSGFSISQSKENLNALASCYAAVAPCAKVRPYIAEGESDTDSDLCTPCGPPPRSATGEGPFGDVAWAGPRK
KCNQ2 block: inhibitors of rat KCNQ2 potassium channel. O88943. actives 1.1% (n = 310,000). B-score at 10 µM. AID 2156. CHO-K1 KCNQ2, FluxOR thallium flux, 20 min; stronger effect = lower value;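 active means fluorescence ratio B-score at most minus 3 library SDs, with starting brightness B-score within 2 library SDs, cut at about -5.5 in these data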
* = called active by the depositor; i = inactive; . = no result shown. In the library only some 1.6% were active in any assay of this set; here they are far more common.

SMILES	KCNQ2 enhance	KCNQ2 block
Cc1cc(C)cc(C(=O)Nc2ccc(NC(=O)Cc3ccccc3)cc2)c1	1.3	i
CN1CCN(S(=O)(=O)c2cccc(C(=O)Nc3cc(Cl)ccc3N3CCOCC3)c2)CC1	-7.5	-7.5*
Cc1ccc(C)c(S(=O)(=O)Nc2ccccc2C(=O)Nc2ccccc2N2CCOCC2)c1	-6	-6*
CCCC1S/C(=N/N=C/c2ccc(OC)cc2)N(Cc2ccc(OC)cc2)C1=O (stereo not given)	.	i
CCCCCCCCN1[C@@H](CC(=O)OCC)c2cc(F)ccc2S1(=O)=O	.	i
O=C(Nc1nc2c(s1)CCc1ccccc1-2)c1cccs1	0.02	i
O=C(NC1CCCCC1)C1CCC(=O)N(Cc2cccc(C(F)(F)F)c2)C1 (stereo not given)	.	i
O=C(NCc1ccc(Cl)cc1)c1noc2c1CCCC2	-6.5	-6.5*
CC(=O)N1c2ccc3ccccc3c2C(C)CC12CCCCC2 (stereo not given)	-6.6	-6.6*
CCOC(=O)c1cc(S(=O)(=O)N2CCCC2)cn1C	.	i
C#CCN(C)Cc1ccccc1	.	i
CC1(C)CC(=O)C=C(NC2CCCC(O)C2)C1 (stereo not given)	0.8	i
CCN(c1ccccc1)S(=O)(=O)c1cccc(C(=O)N2CCN(S(=O)(=O)c3ccccc3)CC2)c1	0.24	i
CCOC(=O)C1=C(C)NC(C)=C(C(=O)OCC)C1C(=O)OCC(=O)N(CC)C1CCS(=O)(=O)C1 (stereo not given)	.	i
CC1(C)Cc2c(cnn2-c2ccc(F)cc2)C(NC(=O)C2=NNC(=O)CC2)C1 (stereo not given)	.	i
COc1ccc(CNC(=O)CN(C(=O)c2csnn2)c2cccc(C(C)=O)c2)cc1	.	i
COc1cccc(OC)c1OCCCOc1cccc2cccnc12	-5.6	-5.6*
CCOCCCNC(=O)c1ccc2c(c1)OCO2	.	i
O=C(NC1=C(NC2CCS(=O)(=O)C2)C(=O)c2ccccc2C1=O)c1ccccc1 (stereo not given)	6.2*	i
Cc1cc(C(C)(C)C)oc1C(=O)N(CC(=O)NC1CCCC1)Cc1ccccc1Cl	-6.2	-6.2*
Cc1cccc(-c2nc(CS(=O)CC(=O)N3CCc4ccccc4C3)c(C)o2)c1 (stereo not given)	-7.8	-7.8*
CCN(CC)c1nc2c(c(=O)n(C)c(=O)n2C)n1CCCc1ccccc1	.	i
CCN1C(=O)/C(=C/c2cccs2)SC1=Nc1ccc(OC)cc1	1	i
CCOc1cc(N2CCOCC2)c(OCC)cc1NC(=O)C1CCCC1	4.2	i
CCOc1ccc(-c2nc(C#N)c(N3CCN(Cc4ccccc4)CC3)o2)cc1	-6.2	-6.2*
SMILES	KCNQ2 enhance	KCNQ2 block
CC(C)Oc1cc(C(=O)NC2CCCCC2)c2ccccc2n1	-6	-6*
O=C(c1ccc(Br)cc1)N1CCN(Cc2ccccc2)CC1	.	i
Cc1cc(C)c2nc(N(CCN(C)C)C(=O)c3ccc4ccccc4c3)sc2c1	-6	-6*
CCCn1cc(CN2CCC(Oc3ccc(C(=O)N4CCCC4)cc3)CC2)c(C)n1	1.2	i
O=C(CSc1nc(N2CCCCC2)nc(N2CCCCC2)n1)N1CCc2ccccc21	14*	i
COc1ccccc1N1CCN(C(=O)c2ccc(Cl)c(S(=O)(=O)N3CCOCC3)c2)CC1	.	i
Cc1ccc(C(C[N+](=O)[O-])n2nc(C)cc2C)cc1 (stereo not given)	-7.4	-7.4*
CC1=CC(C)(C)n2c(O)c(N=NC(N)=S)c3c(C)ccc1c32	0.15	i
COc1ccc(F)cc1S(=O)(=O)N1CCN(c2ccccn2)CC1	.	i
COC(=O)C1C2CCC(C2)C1C(=O)OCC(=O)c1ccccc1 (stereo not given)	.	i
COc1ccc(Cc2nc3ccc(C(=O)NC(C)c4cnn(C)c4)cc3o2)cc1 (stereo not given)	0.75	i
Oc1c(Cl)cc(CN2CCCCC2)c2cccnc12	.	i
OC(CNCc1ccccn1)c1ccccc1 (stereo not given)	0.24	i
COc1cc(CNCCO)cc(Cl)c1OCc1ccccc1Cl	.	i
O=C(CCN1CCN(C(=O)c2ccccc2)CC1)c1ccc(Br)cc1	-9	-9*
COc1ccccc1N1CCN(/N=C/c2cccc(OC)c2OC)CC1	-7.3	-7.3*
CC(=O)Nc1cccc(OCC(=O)Nc2ccccc2)c1	1.1	i
CC12CCC(C(=Nc3ccc(N=C4C(=O)C5(C)CCC4C5(C)C)cc3)C1=O)C2(C)C	.	i
Cc1cccc(OCC(=O)Nc2ccc(NC(=O)c3ccco3)cc2)c1	.	i
C[C@H](NC(=O)N1CCn2c1nc1ccccc12)C(=O)NCC1CCCO1 (stereo not given in full)	1.2	i
CSCCC(NS(=O)(=O)c1ccc(C)cc1)C(=O)N1CCN(C(c2ccccc2)c2ccccc2)CC1 (stereo not given)	.	i
Nc1c(C(=O)NCc2ccc(Cl)cc2)sc2nc3c(c(C(F)(F)F)c12)CCC3	-6.1	-6.1*
Cc1ccc(C)c(N2CCN(C(=O)CCCOc3cc(=O)n(C)c4ccccc34)CC2)c1	-6.4	-6.4*
CCOc1ccc(NC(=O)CN(C)C(=O)c2c(C)nn(-c3ccccc3)c2Cl)cc1OCC	.	i
Cc1ccc(C23CC4CC(CC(C(N)=O)(C4)C2)C3)cc1	2	i
SMILES	KCNQ2 enhance	KCNQ2 block
CCCCCCOC1(c2ccccc2)OC(=O)c2ccccc21 (stereo not given)	.	i
Cc1ccc(S(N)(=O)=O)cc1NC(=O)C(c1ccccc1)c1ccccc1	0.8	i
CC(C(=O)OCC(=O)Nc1cccc(S(=O)(=O)N(C)C)c1)N1C(=O)c2ccccc2C1=O (stereo not given)	1.1	i
O=C(CSc1nc2ccccc2o1)Nc1nccs1	.	i
Cc1ccc(S(=O)(=O)NC2c3cccc4cccc(c34)C2Sc2nc(C)cc(C)n2)cc1 (stereo not given)	-6.4	-6.4*
CC(=O)/C(C#N)=C1\NC(=O)C(Cc2ccc(F)cc2)S1 (stereo not given)	0.65	i
N#CCC(=O)Nc1ccc(C(=O)Nc2cccc(S(N)(=O)=O)c2)cc1	0.89	i
O=C(Nc1scc(-c2ccccc2)c1C(=O)O)c1ccccc1F	.	i
CCS(=O)(=O)N1CCN=C1SCc1ccc(F)cc1	1.4	i
O=C(COC(=O)c1cccc(Br)c1)NCCc1ccccc1	-5.7	-5.7*
Cc1ccc(C(=O)N/N=c2\sc3ccccc3n2C)cc1	12*	i
CC(=O)N(c1ccccc1C)C1CCCC1	0.01	i
CCc1ccc(-c2nc(CS(=O)CC(=O)NCCCN3CCOCC3)c(C)o2)cc1 (stereo not given)	.	i
COc1ccc(CNC(=O)CSc2nc(SC)ns2)cc1	1.8	i
CC(=O)NC1=C(NC2CCS(=O)(=O)C2)C(=O)c2ccccc2C1=O (stereo not given)	6.1*	i
O=C(COc1ccc(Br)cc1)N(Cc1ccccc1)c1ccccn1	.	i
CCOC(=O)N1CCN(CCC(=O)c2ccc(OC)cc2)CC1	.	i
O=C(CN1C(=O)COc2ccccc21)NCCCN1CCCCC1	.	i
CCOC(=O)C1(Cc2ccccc2C)CCCN(C(=O)c2ccc(CSC)o2)C1 (stereo not given)	.	i
CC(C)(C)C1CCC(=NNc2nc3ccccc3[nH]2)CC1 (stereo not given)	-5.8	-5.8*
